This is a sample that favours compounds with a hit; in the whole collection about 1.2% have one here.
RTF Ca sens act: cardiac RTF calcium sensitization | P19429+P45379 | IANBD-labeled TnC RTF fluorescence at EC20 calcium; 0% EC20 calcium, 100% full calcium | activation, % at 7.2 µM | hit rate 0.24% among 340,000;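 active = activation above the mean over all tested compounds plus 3 SD, cut at about 30% in these data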;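 note: rise in fluorescence read as greater calcium sensitivity of cardiac thin filaments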
Cardiac RTF inh: cardiac RTF calcium desensitization. inhibition, % at 7.15 µM. hit rate 0.12% among 340,000. P19429+P45379. IANBD-labeled cardiac RTF, Ca2+ fluorescence;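 active = inhibition above the mean inhibition of all tested compounds plus 3 SD, cut at about 17% in these data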;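 note: assay run at fixed EC70 calcium of 1.6 mM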
E coli Lon inh: inhibits E. coli Lon protease; P0A9M0; purified E. coli Lon protease, fluorescence polarization; inhibition, % at 7.94 µM; hit rate 0.42% among 360,000; AID 602123; in the data active = inhibition above about 13%, passing the limit was not always enough
GLD-1 TGE inh: GLD-1-TGE RNA interaction inhibition (C. elegans) | purified GLD-1 + fluorescein TGE RNA, fluorescence polarization | hit rate 0.44% among 320,000 | inhibition, % at 5.96 µM;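 active = percent inhibition above a per-plate cutoff, the plate mean of test compounds plus 3 SD, cut at about 30% in these data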
BCLXL inh: inhibitors of human Bcl-xL | inhibition, % at 10.9 µM | Q07817 | GST-Bcl-xL / FITC-Bim BH3 peptide fluorescence polarization | hit rate 0.7% among 320,000;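 active = inhibition above the mean of all tested compounds plus 3 SD, cutoff set per campaign, cut at about 30% in these data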;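 note: inhibitors lower millipolarization by displacing the labeled peptide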
Target sequence (Q07817 whole entry, looked up): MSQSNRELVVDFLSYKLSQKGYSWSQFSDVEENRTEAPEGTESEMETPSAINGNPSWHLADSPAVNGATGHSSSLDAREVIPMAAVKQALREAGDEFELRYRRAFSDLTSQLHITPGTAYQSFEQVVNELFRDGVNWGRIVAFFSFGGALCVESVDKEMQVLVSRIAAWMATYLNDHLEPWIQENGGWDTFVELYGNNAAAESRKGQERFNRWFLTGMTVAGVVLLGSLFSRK
Large screens that a line does not name were inactive.

CCOC(=O)c1c(-c2ccccc2)csc1NC(=O)/C(C#N)=C\c1ccc(O)c(OC)c1	RTF Ca sens act 40 (no result: GLD-1 TGE inh, BCLXL inh)
CCC(C)(C)c1ccc(OCC(=O)Nc2ccncc2)cc1	BCLXL inh 69
OC1=C(O)c2nc3ccccc3nc21	none
Cc1ccc(NC2=Nc3ccccc3N3C2=Nc2c(c(C)nn2-c2ccccc2)C3c2ccc(O)c(O)c2)cc1 (stereo not given)	none (no result: GLD-1 TGE inh, BCLXL inh)
O=C(NCc1ccc(Cl)cc1)C1CCN(c2cnccn2)CC1	RTF Ca sens act 30
Cc1ccc(NC(=O)/C(C#N)=C(\N)C(Cl)(Cl)Cl)nc1	GLD-1 TGE inh 43, BCLXL inh 72
O=C(Cc1cccc(NC(=O)C2CCCN(C(=O)C3CCCCC3)C2)c1)Nc1ccc(C(=O)N2CCOCC2)cc1 (stereo not given)	none (no result: GLD-1 TGE inh, BCLXL inh)
COC(=O)c1c(C(=O)OC)c2ccccn2c1C(=O)c1ccc([N+](=O)[O-])cc1	none
Cc1ccc(CSc2nnc(-c3cccc(S(=O)(=O)N4CCOCC4)c3)n2C2CCCC2)cc1	none
Cc1nnc(C)c2c(C)n(-c3ccccc3)c(C)c12	none (no result: GLD-1 TGE inh, BCLXL inh)
CC1=C(C#N)C(=O)OC(C)(C)C1	GLD-1 TGE inh 63, BCLXL inh 86
COC(=O)CCC(=O)OC1(C)C(=O)C2=CN(CCCCO)C(c3ccc(OC)cc3)=CC2=C(Br)C1=O (stereo not given)	BCLXL inh 31.7 (no result: RTF Ca sens act, Cardiac RTF inh, E coli Lon inh)
O=C(NC1CCCCCCC1)c1ccc(Br)cc1	BCLXL inh 67.8 (no result: RTF Ca sens act, Cardiac RTF inh)
COc1ccc(OC)c(/C=C/c2nc3ccccc3[nH]c2=O)c1	RTF Ca sens act 72, GLD-1 TGE inh 75, BCLXL inh 78
O=c1oc(-c2ccc(O)c(O)c2)cc2cccc(O)c12	none (no result: BCLXL inh)
CCN(CC)c1ccc(/C=C(/C#N)c2nc3ccc(C)cc3[nH]2)c(OC(C)C)c1	RTF Ca sens act 174, BCLXL inh 42
CN1CCC(=C2c3ccccc3C(O)c3ccccc32)CC1 (stereo not given)	none
CCN(CC)CCCNC(=O)c1ccc(OCC(=O)Nc2ccccc2C(F)(F)F)c(OC)c1	none
O=C(Cc1ccc(Br)cc1)NC1CCCCC1	none
O=[N+]([O-])c1cc([N+](=O)[O-])c2cc(-c3cccnc3)[nH]c2c1	BCLXL inh 36
Cn1nc(-c2ccc(Cl)cc2)nc2c(=O)n(C)c(=O)nc1-2	GLD-1 TGE inh 78, BCLXL inh 90 (no result: RTF Ca sens act, Cardiac RTF inh, E coli Lon inh)
CCN(CC)C(=O)Cn1c(C)c(/C=C/c2cc[n+](C)cc2)c2ccccc21	RTF Ca sens act 87.1, GLD-1 TGE inh 60.3
O=C1c2ccccc2-c2onc3c(N4CCN(CCO)CC4)cc(N4CCN(C(=O)c5ccco5)CC4)c1c23	BCLXL inh 63.4
COC(=O)CCC(=O)OC1(C)C(=O)C2=CN(CCc3ccccn3)C(c3ccc(OC)cc3)=CC2=C(Br)C1=O (stereo not given)	BCLXL inh 36.5
CCn1cc(/C=C/c2cc[n+](C)cc2)c2ccccc21	RTF Ca sens act 370.8, GLD-1 TGE inh 65.7, BCLXL inh 40.7
O=S(=O)(c1cccs1)N1CCN(c2ccccc2)CC1	none
CCCOc1cc(N(CC)CC)ccc1/C=C(/C#N)c1nc2ccc(C)cc2[nH]1	RTF Ca sens act 61
CCN(CC)C(=O)C1CCCN(Cc2ccccc2)C1 (stereo not given)	none
COc1ccccc1CNc1nc(-c2cc(C)n(C)c2C)cs1	none (no result: GLD-1 TGE inh, BCLXL inh)
CCCCN(C)C1=CC2=CC(=C(C#N)C#N)CCC2CC1 (stereo not given)	RTF Ca sens act active, BCLXL inh 39
Cc1nc2c(C)cccn2c(=O)c1NC(=O)c1cccs1	none
O=c1c(/C=N/Nc2ccccc2)c(Sc2nnnn2-c2ccccc2)nc2ccccn12	RTF Ca sens act 32 (no result: GLD-1 TGE inh, BCLXL inh)
O=C(CSc1nnc(C2CC2)n1Cc1ccccc1)c1cc2ccccc2o1	none
CCN(Cc1ccccc1)c1ccc(/C=N/N2CCOCC2)cc1	none
Cc1cccn2c(=O)c3cc(C(N)=S)c(=N)n(CCCN4CCOCC4)c3nc12	BCLXL inh 32.5
COc1ccc(F)cc1C(=O)C1CCCN(C(=O)CCN2CCCCO2)C1 (stereo not given)	none
S=c1[nH]nc(-c2ccccc2)n1/N=C/c1cccc(Br)c1	none
O=C(COC(=O)c1ccc(O)cc1)Nc1ccc2c(c1)OCCO2	RTF Ca sens act 29.8 (no result: BCLXL inh)
CCOc1ccc(NC(=O)Nc2ccc(Cc3ccncc3)cc2)cc1	BCLXL inh 36
CCCCNC(=O)c1ccccc1NC(=O)CCSc1ccccc1	none
CCOC(=O)Nc1nc(-c2ccccc2)c(C(=O)c2ccc(Cl)cc2)s1	none
C/C(O)=c1/ccc2cccc3nc(C)nc1c23	BCLXL inh 71
COc1ccc(C(=O)NC2CC2)cc1OC1CCN(C(C)CSC)CC1 (stereo not given)	BCLXL inh 31.2
COc1ccc(OC)c(C=Nc2ccccc2-c2nc3ccccc3[nH]2)c1	none
N#CC1=C(N)OC2=C(CC/C2=C\c2ccccc2)C1c1ccccc1 (stereo not given)	RTF Ca sens act 127.3, GLD-1 TGE inh 40.7
CCN(CC)S(=O)(=O)c1ccc(N2CCOCC2)c(NC(=O)C(C)(C)C)c1	none
C[C@H](NC(=O)c1nc[nH]c1C(=O)N1CCc2ccccc2C1)c1ccccc1	none
C=CCNC(=O)C(C#N)c1nc2ccccc2nc1N1CCCCCC1 (stereo not given)	GLD-1 TGE inh 57, BCLXL inh 74
CCOC(=O)c1c(-c2ccc(C)cc2)csc1NC(=O)/C(C#N)=C/c1ccc(O)c(OC)c1	RTF Ca sens act 49 (no result: GLD-1 TGE inh, BCLXL inh)
Cc1cc(C)cc(Oc2ccccc2/C=C\C(=O)O)c1	none
Cc1cccc(NC2=Nc3ccccc3N3C2=Nc2c(c(C)nn2-c2ccccc2)C3c2ccc(O)c(O)c2)c1 (stereo not given)	BCLXL inh 48
COc1cc(N2CCCC2)c(OC)cc1/C=C1/NC(=S)NC1=O	RTF Ca sens act 79
Cc1cc(NC(=O)c2ccco2)ncc1NC(=O)CCc1ccccc1	none
C(=C\c1ccc2ccccc2n1)/c1ccccc1	none
COc1ccc(-c2[nH]ncc2C=O)cc1OC	none
O=C(Oc1ccc(N2C(=O)C3C4CCC(C4)C3C2=O)cc1)c1ccco1 (stereo not given)	none
COC(=O)C1=C(CSc2nc3c(cc2C#N)CN(C)CC3)OC(N)=C(C#N)C1c1ccccc1F (stereo not given)	GLD-1 TGE inh 48, BCLXL inh 86
CS(=O)(=O)c1ccc(-c2csc(-c3cccnc3)n2)cc1	BCLXL inh 31
CCOc1ccc2c(c1)/C(=C(\C(Cl)=C(Cl)Cl)[N+](=O)[O-])N2	GLD-1 TGE inh 89.1, BCLXL inh 130.3
CN(C)c1ccc(/C=N/N(CCO)C2=NS(=O)(=O)c3ccccc32)cc1	RTF Ca sens act 316, GLD-1 TGE inh 36, BCLXL inh active
COc1cc(C(=O)Nc2ccc(C)cn2)c([N+](=O)[O-])cc1OC	none
Cc1ccccc1C1c2[nH]c3ccccc3c2C[C@H]2C(=O)N(c3ccccc3C(=O)NCCN3CCOCC3)C(=O)N12 (stereo not given in full)	none
O=C(c1cc2sccc2n1Cc1ccc(F)cc1)N1CCN(c2nc3ccccc3s2)CC1	BCLXL inh 78.5
COCCC(=O)N1CCC(n2nccc2NC(=O)c2ccccc2C)CC1	none
COc1ccccc1-n1c(C)c2c(OC)cccc(=O)c2c1C	BCLXL inh 39
